Inconclusive results are not listed. Activity calls are given as the source filed them.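 How the source made its calls, unless noted: active means GFP response below 50% of the DMSO control; inconclusive means fewer than 70 events counted for a yeast strain; inactive means the rest.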
Columns and labels:
[1] = rapamycin-like changes in RPL19A-GFP expression – cell-based, S. cerevisiae, multiplex flow cytometry, primary screen (AID 1862; in the data active means percent of DMSO control GFP below about 86%;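 further: lower values mimic rapamycin by blocking the RPL19A rise seen in DMSO cells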); conditions: S. cerevisiae RPL19A-GFP strain, flow cytometry fluorescence, 3 h; at 10 µM; stronger effect = lower value
[2] = TOR pathway GLN3 branch reporter MEP2-GFP changes – S. cerevisiae, multiplex flow cytometry, primary screen (AID 1867;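 active means GFP response, as percent of the DMSO control, above the screen-wide mean plus 3 SD, about 139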;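 further: median GFP channel fluorescence of barcode-gated MEP2-GFP cells measured by flow cytometry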); conditions: S. cerevisiae MEP2-GFP strain, 3 h, at 10 µM, stronger effect = higher value, 100% means same as DMSO wells
[3] = TOR pathway RTG branch CIT2 reporter changes – S. cerevisiae, GFP fusion, multiplex flow cytometry, primary screen (AID 1870;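 active means percent response above a set limit, the screen-wide mean plus 3 SD, cut at about 130% in these data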;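 further: barcoded CIT2-GFP strain pooled with four other GFP strains with rapamycin as positive control; median GFP fluorescence per well over plate mean of DMSO wells so 100% = DMSO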); conditions: S. cerevisiae CIT2-GFP expression, 3 h, at 10 µM, stronger effect = higher value
[4] = TOR pathway LAP4-GFP level changes – S. cerevisiae, multiplex flow cytometry, primary screen (AID 1873;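 active means GFP signal, as percent of the solvent control, above the screen mean plus 3 SD, about 149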); conditions: S. cerevisiae LAP4-GFP expression, 3 h, at 10 µM, stronger effect = higher value
[5] = yeast AGP1-GFP level changes, GLN3 branch – cell-based, multiplex flow cytometry, S. cerevisiae, primary screen (AID 1887;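 active means GFP signal above the screen-wide mean plus 3 SD, that is over about 124.5% of the solvent control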;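 further: AGP1-GFP fusion strain of S. cerevisiae within a five-strain barcoded multiplex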); conditions: 3 h, at 10 µM, stronger effect = higher value
[6] = hit retest on RPL19A-GFP reporter strain – cell-based, S. cerevisiae, flow cytometry, cherry picks, mother/daughter gates, confirmation (AID 2270); conditions: 3 h, at 10 µM, stronger effect = lower value, 100 = same GFP as DMSO wells
[7] = yeast TOR pathway reporter LAP4-GFP change – cell-based, cherry picks, flow cytometry, mother/daughter gates, confirmation (AID 2271;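 active means GFP response above 150% of the DMSO control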;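 further: ratio of sample to DMSO plate mean so 100% equals DMSO level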); conditions: S. cerevisiae LAP4-GFP strain, 3 h, at 10 µM, stronger effect = higher value, 100 means same as DMSO control
[8] = TOR pathway reporter MEP2-GFP, retest of hits – S. cerevisiae, flow cytometry GFP, cherry picks, confirmation (AID 2272;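 active means GFP response above 150% of the DMSO control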;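 further: ratio of well signal to plate DMSO mean so 100% equals DMSO level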); conditions: S. cerevisiae MEP2-GFP strain, 3 h, at 10 µM, stronger effect = higher value
[9] = TOR pathway CIT2 reporter hit retest – S. cerevisiae, GFP fusion, cherry picks, mother/daughter gates, confirmation (AID 2274;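 active means GFP response above 150% of the DMSO level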); conditions: S. cerevisiae CIT2-GFP strain, flow cytometry, 3 h, at 10 µM, stronger effect = higher value
[10] = reduced mouse 2C T cell binding to pMHC/ICAM-1 vesicles – MLPCN validation set, flow cytometry, LFA-1/ICAM-1 modulator project, pilot screen (AID 2523;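 active means response below a set limit, under 55% cells CD8-positive and vesicle-bound, and CD8 cells' 90th-percentile brightness under 279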;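 on vesicle binding response: mean PE anti-B7-1 fluorescence of CD8+ cells relative to row control; 100% = QL9-loaded vesicles with DMSO vehicle in the same plate row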); conditions: 2C mouse CD8+ T cells, at 7 µM, stronger effect = lower value; double positive events: measured here: CD8+/vesicle+ event percentage
[11] = biological target: Integrin beta-1 (Homo sapiens) + Integrin alpha-4 (Homo sapiens) (UniProt P13612+P05556); assay: alpha4beta1 integrin LIBS antibody binding reduction – U937 cells, HUTS-21 mAb, flow cytometry, validation set, VLA-4 allosteric modulator project, pilot screen (AID 2674;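 active means inhibition above 50%, about 3 SD of the validation set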;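 further: antibody binding induced by the VLA-4 ligand LDV present at three times its Kd; 0% = LDV ligand with antibody and no compound and 100% = antibody without LDV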); conditions: HUTS-21 LIBS mAb binding, at 6.7 µM, stronger effect = higher value, binding induced by LDV ligand
[12] = calorie-restriction mimetic ROS inhibitors, yeast – validation compound set, pilot screen (AID 2706;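 active means superoxide response below 65% of plate, a cut near 3 SD across the whole screen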;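 further: yeast exposed to compound for one week at 30 degrees C before staining; 100% = mean of all compound wells on the same plate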); conditions: S. cerevisiae aging, superoxide DHE fluorescence; at 10 µM; stronger effect = lower value
[13] = biological target: Beta-adrenergic receptor kinase 1 (Homo sapiens) (UniProt P25098); assay: GRK2 binders displacing RNA aptamer, biochemical, validation, human GRK2, bead flow cytometry (AID 488806;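 active means aptamer binding inhibition above 30%, about 3 SD of noise from non-fluorescent compounds; inactive means inhibition at or below 30%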); conditions: bead-bound GRK2, FAM-aptamer displacement, at 10 µM, stronger effect = higher value
[14] = biological target: Beta-2 adrenergic receptor (Homo sapiens) (UniProt P07550); assay: agonist-induced loss of surface beta2AR – cell-based, FAP fluorogen, flow cytometry, validation set, pilot screen (AID 504459;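 active means percent response above 42, roughly 3 SD of non-fluorescent test compounds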;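 further: agonist-driven loss of surface beta2AR via internalization measured by FAP dye flow cytometry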); conditions: Am2.2-beta2AR cells, at 10 µM, stronger effect = higher value
[15] = biological target: AP-2 complex subunit beta (Homo sapiens) (UniProt P63010); assay: beta-arrestin/AP2 interaction blockers – biochemical, validation set, GST-AP2 beads, flow cytometry, pilot screen (AID 504541;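 active means inhibition above 54%, about 3 SD of non-fluorescent compounds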;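 further: AP2 carries R879A mutation and is captured from E. coli lysate; bead-bound FITC arrestin peptide fluorescence measuring arrestin peptide binding to AP2; 0% = DMSO wells and 100% = excess unlabeled arrestin peptide control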); conditions: FITC arrestin peptide, at 10 µM, stronger effect = higher value, AP2 beta2 appendage fragment, R879A mutant
[16] = cytosolic pH regulators acting via V-ATPase – S. cerevisiae, pHLuorin, HTS validation (AID 504600; in the data active means response above about 15%;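 further: plate controls were DMSO for no effect and reference compound for full effect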); conditions: V-ATPase proton transport, at 10 µM, stronger effect = higher value
[17] = tested on: anti-desmoglein-3 scFv antibody binding to human DSG3; assay: blockers of pathogenic pemphigus antibody–desmoglein-3 binding – biochemical, validation compound set, bead-based, flow cytometry, pilot screen (AID 588368;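 active means binding below the plate cutoff, the plate median minus 3 SD, with a reading above zero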;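 further: signal is the median channel fluorescence of bead-bound GFP antibody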); conditions: Protein G beads, DSG3-Fc, scFv-GFP binding, at 10 µM, stronger effect = lower value
[18] = Nile Red efflux blockade in pump-expressing yeast – validation compound set, multiplex, phenotypic, pilot screen (AID 588506;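 active means efflux inhibition above 0.42, the validation set average plus 4 SD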;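 further: Nile Red retained in cells so higher fluorescence means more efflux inhibition; 0 = negative control wells and 1 = enniatin B 25 µM full block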); conditions: S. cerevisiae pump-expressing triplex, Nile Red efflux flow cytometry; at 10 µM; stronger effect = higher value; the pumps come from Candida albicans
[19] = biological target: ATP-binding cassette sub-family B member 6 (Homo sapiens) (UniProt Q9NP58); assay: blockers of ABCB6-driven porphyrin uptake – K562-ABCB6 cells, flow cytometry, validation set, pilot screen (AID 588550;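 active means inhibition above the screen-wide mean plus 3 SD, about 51%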;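 further: 0% = DMSO wells and 100% = benzethonium chloride 70 µM positive control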); conditions: K562-ABCB6 porphyrin accumulation, 1 h, at 10 µM, stronger effect = higher value
[20] = AML differentiation inducers, ER-HoxA9 marrow cells – cell-based, GFP/MAC1 double positive, flow cytometry, validation set, primary screen (AID 588685;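 active means differentiation response of at least 50%, scaled between solvent and reference control, from cells with both markers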;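 further: compound exposure lasts four days before antibody staining and flow analysis; 0% = DMSO wells and 100% = 5 µM fulvestrant positive control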); conditions: stronger effect = higher value, normalized: vehicle 0, fulvestrant 100
[21] = measured here: daughter cell gate
[22] = measured here: mother cell gate
[23] = measured here: daughter cell gate response
[24] = measured here: mother cell gate response

Sequence of Integrin beta-1 (Homo sapiens) + Integrin alpha-4 (Homo sapiens) (P05556 whole entry, looked up): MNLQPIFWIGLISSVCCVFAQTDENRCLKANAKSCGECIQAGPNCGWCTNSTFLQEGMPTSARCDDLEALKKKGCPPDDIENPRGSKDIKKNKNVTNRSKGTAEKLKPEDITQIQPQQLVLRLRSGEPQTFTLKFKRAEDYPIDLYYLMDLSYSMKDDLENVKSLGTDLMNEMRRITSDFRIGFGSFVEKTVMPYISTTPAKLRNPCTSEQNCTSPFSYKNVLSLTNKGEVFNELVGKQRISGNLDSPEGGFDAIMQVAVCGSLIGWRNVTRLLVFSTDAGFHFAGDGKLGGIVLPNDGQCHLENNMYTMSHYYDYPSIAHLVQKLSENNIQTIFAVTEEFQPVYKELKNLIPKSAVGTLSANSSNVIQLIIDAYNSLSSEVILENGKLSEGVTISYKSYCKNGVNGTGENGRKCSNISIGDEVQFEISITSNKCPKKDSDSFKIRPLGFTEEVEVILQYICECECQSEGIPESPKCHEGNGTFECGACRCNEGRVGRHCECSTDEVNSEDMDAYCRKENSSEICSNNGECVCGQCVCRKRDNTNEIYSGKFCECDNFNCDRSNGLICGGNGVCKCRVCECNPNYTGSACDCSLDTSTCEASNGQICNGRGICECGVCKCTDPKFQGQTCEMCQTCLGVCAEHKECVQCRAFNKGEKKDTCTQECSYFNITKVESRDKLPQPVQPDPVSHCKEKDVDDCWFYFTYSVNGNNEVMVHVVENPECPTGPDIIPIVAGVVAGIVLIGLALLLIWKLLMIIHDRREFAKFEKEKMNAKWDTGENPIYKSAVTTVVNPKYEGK
Sequence of Integrin beta-1 (Homo sapiens) + Integrin alpha-4 (Homo sapiens) (P13612 whole entry, looked up): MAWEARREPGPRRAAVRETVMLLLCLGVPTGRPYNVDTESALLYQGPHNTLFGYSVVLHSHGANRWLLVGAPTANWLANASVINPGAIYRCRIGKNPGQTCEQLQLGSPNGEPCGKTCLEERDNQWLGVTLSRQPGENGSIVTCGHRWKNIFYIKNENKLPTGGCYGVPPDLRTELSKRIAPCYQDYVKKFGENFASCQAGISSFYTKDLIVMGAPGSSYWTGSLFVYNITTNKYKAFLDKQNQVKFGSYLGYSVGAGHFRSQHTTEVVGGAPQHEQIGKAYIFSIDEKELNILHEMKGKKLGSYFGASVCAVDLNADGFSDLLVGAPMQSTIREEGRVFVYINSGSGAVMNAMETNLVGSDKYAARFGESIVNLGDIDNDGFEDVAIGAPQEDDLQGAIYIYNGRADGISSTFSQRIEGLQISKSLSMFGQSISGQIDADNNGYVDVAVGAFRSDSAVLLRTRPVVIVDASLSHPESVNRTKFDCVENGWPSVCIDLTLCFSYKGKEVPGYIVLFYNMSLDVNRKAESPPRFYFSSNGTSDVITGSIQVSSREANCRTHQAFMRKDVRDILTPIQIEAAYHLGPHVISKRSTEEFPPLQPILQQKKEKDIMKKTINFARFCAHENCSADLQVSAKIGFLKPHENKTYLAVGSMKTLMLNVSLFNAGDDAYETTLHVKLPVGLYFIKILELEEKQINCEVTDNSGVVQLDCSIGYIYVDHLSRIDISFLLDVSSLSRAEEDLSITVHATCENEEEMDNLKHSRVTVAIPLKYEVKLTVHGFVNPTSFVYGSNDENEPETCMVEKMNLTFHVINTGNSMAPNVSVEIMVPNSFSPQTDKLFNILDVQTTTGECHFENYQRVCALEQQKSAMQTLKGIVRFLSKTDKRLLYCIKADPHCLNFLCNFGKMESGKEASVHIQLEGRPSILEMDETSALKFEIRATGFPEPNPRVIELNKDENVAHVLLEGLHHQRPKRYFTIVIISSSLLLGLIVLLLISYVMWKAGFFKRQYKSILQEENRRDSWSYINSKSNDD
Sequence of Beta-adrenergic receptor kinase 1 (Homo sapiens) (P25098 whole entry, looked up): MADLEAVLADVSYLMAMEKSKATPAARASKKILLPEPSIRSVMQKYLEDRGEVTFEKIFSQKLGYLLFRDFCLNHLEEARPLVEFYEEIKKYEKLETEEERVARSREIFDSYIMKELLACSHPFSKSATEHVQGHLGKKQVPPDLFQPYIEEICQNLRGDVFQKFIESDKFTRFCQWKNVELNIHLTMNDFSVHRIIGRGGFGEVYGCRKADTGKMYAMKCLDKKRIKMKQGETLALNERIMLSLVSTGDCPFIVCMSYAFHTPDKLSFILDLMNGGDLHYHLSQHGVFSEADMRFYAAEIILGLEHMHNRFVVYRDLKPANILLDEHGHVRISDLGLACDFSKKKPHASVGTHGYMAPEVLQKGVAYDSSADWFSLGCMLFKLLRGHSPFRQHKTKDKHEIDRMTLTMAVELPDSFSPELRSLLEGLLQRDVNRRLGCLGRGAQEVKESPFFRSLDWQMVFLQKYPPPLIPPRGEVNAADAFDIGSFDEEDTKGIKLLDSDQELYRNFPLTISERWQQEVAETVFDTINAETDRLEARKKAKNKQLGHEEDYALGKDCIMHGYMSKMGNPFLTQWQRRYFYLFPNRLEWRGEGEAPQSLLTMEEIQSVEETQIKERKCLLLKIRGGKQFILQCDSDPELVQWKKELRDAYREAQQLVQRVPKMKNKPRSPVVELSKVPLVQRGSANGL
Sequence of AP-2 complex subunit beta (Homo sapiens) (P63010 whole entry, looked up, the tested form may be a part, one chain of several): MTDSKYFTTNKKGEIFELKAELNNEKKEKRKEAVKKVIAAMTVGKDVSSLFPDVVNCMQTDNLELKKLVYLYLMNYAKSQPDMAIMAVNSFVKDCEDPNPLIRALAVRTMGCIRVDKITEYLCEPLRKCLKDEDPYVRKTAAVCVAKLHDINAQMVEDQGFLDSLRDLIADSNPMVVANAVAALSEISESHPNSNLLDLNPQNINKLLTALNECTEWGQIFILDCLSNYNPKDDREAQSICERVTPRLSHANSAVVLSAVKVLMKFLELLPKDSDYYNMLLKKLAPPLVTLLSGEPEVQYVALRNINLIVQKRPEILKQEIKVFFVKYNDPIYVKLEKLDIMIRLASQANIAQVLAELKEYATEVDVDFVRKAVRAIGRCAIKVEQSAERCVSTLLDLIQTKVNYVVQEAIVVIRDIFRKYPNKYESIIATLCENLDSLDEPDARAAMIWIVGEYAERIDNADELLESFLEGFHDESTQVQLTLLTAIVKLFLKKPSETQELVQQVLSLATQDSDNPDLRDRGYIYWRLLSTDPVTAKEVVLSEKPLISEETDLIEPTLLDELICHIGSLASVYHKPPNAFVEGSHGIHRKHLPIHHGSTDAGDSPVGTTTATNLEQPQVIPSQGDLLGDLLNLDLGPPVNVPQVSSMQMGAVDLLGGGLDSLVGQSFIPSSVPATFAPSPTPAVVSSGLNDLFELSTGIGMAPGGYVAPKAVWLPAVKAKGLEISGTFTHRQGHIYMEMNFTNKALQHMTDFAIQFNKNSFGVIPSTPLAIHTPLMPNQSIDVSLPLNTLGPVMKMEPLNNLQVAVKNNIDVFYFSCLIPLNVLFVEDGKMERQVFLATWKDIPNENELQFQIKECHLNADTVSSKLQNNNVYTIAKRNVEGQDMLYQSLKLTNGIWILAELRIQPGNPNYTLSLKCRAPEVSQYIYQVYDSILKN
Sequence of ATP-binding cassette sub-family B member 6 (Homo sapiens) (Q9NP58 whole entry, looked up): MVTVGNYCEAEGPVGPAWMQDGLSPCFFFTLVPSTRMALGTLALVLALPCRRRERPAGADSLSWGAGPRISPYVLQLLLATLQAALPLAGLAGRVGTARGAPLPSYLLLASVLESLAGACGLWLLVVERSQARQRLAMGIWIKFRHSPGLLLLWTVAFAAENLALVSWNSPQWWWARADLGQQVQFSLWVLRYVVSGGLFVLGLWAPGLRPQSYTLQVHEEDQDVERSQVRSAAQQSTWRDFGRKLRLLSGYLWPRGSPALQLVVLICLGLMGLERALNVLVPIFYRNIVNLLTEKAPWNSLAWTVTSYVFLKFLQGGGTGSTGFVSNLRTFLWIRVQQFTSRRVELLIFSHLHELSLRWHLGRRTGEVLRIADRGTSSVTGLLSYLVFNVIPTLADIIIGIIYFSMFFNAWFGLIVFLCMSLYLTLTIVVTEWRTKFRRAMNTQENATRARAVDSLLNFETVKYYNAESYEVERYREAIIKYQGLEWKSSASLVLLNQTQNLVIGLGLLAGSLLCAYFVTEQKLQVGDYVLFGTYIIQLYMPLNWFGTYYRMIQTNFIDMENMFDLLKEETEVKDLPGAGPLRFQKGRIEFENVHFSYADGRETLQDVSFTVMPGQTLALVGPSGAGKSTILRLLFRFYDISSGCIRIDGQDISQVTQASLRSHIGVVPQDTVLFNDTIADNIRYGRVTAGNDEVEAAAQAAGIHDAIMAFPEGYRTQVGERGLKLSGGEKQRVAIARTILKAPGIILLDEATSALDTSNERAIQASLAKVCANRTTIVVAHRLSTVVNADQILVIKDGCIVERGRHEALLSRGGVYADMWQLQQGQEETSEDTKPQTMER
Sequence of Beta-2 adrenergic receptor (Homo sapiens) (P07550 whole entry, looked up): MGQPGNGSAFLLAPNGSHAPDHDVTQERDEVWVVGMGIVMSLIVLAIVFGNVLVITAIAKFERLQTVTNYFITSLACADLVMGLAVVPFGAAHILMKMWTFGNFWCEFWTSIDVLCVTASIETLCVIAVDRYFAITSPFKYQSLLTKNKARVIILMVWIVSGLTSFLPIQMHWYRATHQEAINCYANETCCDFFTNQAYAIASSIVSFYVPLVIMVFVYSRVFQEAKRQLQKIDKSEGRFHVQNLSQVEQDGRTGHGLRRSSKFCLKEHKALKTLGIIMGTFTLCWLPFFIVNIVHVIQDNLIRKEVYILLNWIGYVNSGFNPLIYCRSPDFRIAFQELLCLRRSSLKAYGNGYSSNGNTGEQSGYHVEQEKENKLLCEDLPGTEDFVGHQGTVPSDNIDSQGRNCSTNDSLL

N#C/C(C(N)=O)=c1/ccc2c(c1)N1C3=C(CCCC3)CC3CCCCC31N=2 (configuration not stated)
percent of DMSO control GFP [1]: 104% (inactive)
GFP response vs DMSO [2]: 113% (inactive)
percent response of DMSO control [3]: 94.5% (inactive)
GFP response vs DMSO [4]: 170% (active)
GFP response, % of DMSO [5]: 105% (inactive)
GFP response vs DMSO [6]: 92.7% (inactive)
GFP response vs DMSO [6, 21]: 88.8%
GFP response vs DMSO [6, 22]: 93.3%
GFP response relative to DMSO [7]: 118% (inactive)
GFP response relative to DMSO [7, 23]: 115%
GFP response relative to DMSO [7, 24]: 123%
GFP response vs DMSO [8]: 101% (inactive)
GFP response, % of DMSO [9]: 88.9% (inactive)
GFP response, % of DMSO [9, 21]: 85.2%
GFP response, % of DMSO [9, 22]: 89.3%
double positive events [10]: 59.5%
vesicle binding response [10]: 108% (inactive)
inhibition [11]: -74.8% (inactive)
superoxide response (% of plate) [12]: 92.3% (inactive)
aptamer binding inhibition [13]: -5% (inactive)
response [14]: 5.12% (inactive)
inhibition [15]: 46.9% (inactive)
response [16]: -2.62% (inactive)
binding (% of control) [17]: 98.3% (inactive)
efflux inhibition (fraction of control) [18]: 0.37 (inactive)
inhibition [19]: -58% (inactive)
differentiation response [20]: -16.3% (inactive)

O=C1ON=C(c2ccc(Cl)cc2)/C1=C/c1ccc(O)cc1
percent of DMSO control GFP [1]: 108% (inactive)
GFP response vs DMSO [2]: 95.2% (inactive)
percent response of DMSO control [3]: 112% (inactive)
GFP response vs DMSO [4]: 98.2% (inactive)
GFP response, % of DMSO [5]: 87.4% (inactive)
GFP response vs DMSO [6]: 101% (inactive)
GFP response vs DMSO [6, 21]: 105%
GFP response vs DMSO [6, 22]: 96.8%
GFP response relative to DMSO [7]: 90.2% (inactive)
GFP response relative to DMSO [7, 23]: 95.6%
GFP response relative to DMSO [7, 24]: 89%
GFP response vs DMSO [8]: 100% (inactive)
GFP response, % of DMSO [9]: 111% (inactive)
GFP response, % of DMSO [9, 21]: 114%
GFP response, % of DMSO [9, 22]: 104%
double positive events [10]: 60.6%
vesicle binding response [10]: 94.3% (inactive)
inhibition [11]: 14.6% (inactive)
superoxide response (% of plate) [12]: 93.4% (inactive)
aptamer binding inhibition [13]: 4% (inactive)
response [14]: 33.5% (inactive)
inhibition [15]: -8.88% (inactive)
response [16]: -1.63% (inactive)
binding (% of control) [17]: 101% (inactive)
efflux inhibition (fraction of control) [18]: -0.06 (inactive)
inhibition [19]: 2% (inactive)
differentiation response [20]: -8.8% (inactive)

O=C(NCCN1CCN(c2ccccc2)CC1)c1cccc(Br)c1
percent of DMSO control GFP [1]: 91.3% (inactive)
GFP response vs DMSO [2]: 158% (active)
percent response of DMSO control [3]: 107% (inactive)
GFP response vs DMSO [4]: 88.6% (inactive)
GFP response, % of DMSO [5]: 91.5% (inactive)
GFP response vs DMSO [6]: 97% (inactive)
GFP response vs DMSO [6, 21]: 98%
GFP response vs DMSO [6, 22]: 97.4%
GFP response relative to DMSO [7]: 97.7% (inactive)
GFP response relative to DMSO [7, 23]: 101%
GFP response relative to DMSO [7, 24]: 96.5%
GFP response vs DMSO [8]: 102% (inactive)
GFP response, % of DMSO [9]: 102% (inactive)
GFP response, % of DMSO [9, 21]: 100%
GFP response, % of DMSO [9, 22]: 101%
double positive events [10]: 41.8%
vesicle binding response [10]: 59.1% (active)
inhibition [11]: 17.1% (inactive)
superoxide response (% of plate) [12]: 104% (inactive)
aptamer binding inhibition [13]: 0% (inactive)
response [14]: -3.55% (inactive)
inhibition [15]: 13.8% (inactive)
response [16]: -7.18% (inactive)
binding (% of control) [17]: 103% (inactive)
efflux inhibition (fraction of control) [18]: 0.05 (inactive)
inhibition [19]: 6% (inactive)
differentiation response [20]: 11.5% (inactive)

Cc1ccc(OCCCCn2ccnc2C)c(C)c1
percent of DMSO control GFP [1]: 97.3% (inactive)
GFP response vs DMSO [2]: 99.6% (inactive)
percent response of DMSO control [3]: 95.7% (inactive)
GFP response vs DMSO [4]: 103% (inactive)
GFP response, % of DMSO [5]: 110% (inactive)
GFP response vs DMSO [6]: 99.6% (inactive)
GFP response vs DMSO [6, 21]: 99.4%
GFP response vs DMSO [6, 22]: 101%
GFP response relative to DMSO [7]: 99.8% (inactive)
GFP response relative to DMSO [7, 23]: 99.7%
GFP response relative to DMSO [7, 24]: 100%
GFP response vs DMSO [8]: 112% (inactive)
GFP response, % of DMSO [9]: 98.4% (inactive)
GFP response, % of DMSO [9, 21]: 100%
GFP response, % of DMSO [9, 22]: 97.7%
double positive events [10]: 59.6%
vesicle binding response [10]: 179% (inactive)
inhibition [11]: 30.4% (inactive)
superoxide response (% of plate) [12]: 98.5% (inactive)
aptamer binding inhibition [13]: 3% (inactive)
response [14]: -16% (inactive)
inhibition [15]: -1.94% (inactive)
response [16]: 3.03% (inactive)
binding (% of control) [17]: 106% (inactive)
efflux inhibition (fraction of control) [18]: -0.13 (inactive)
inhibition [19]: 10% (inactive)
differentiation response [20]: 5.85% (inactive)

O=[N+]([O-])c1cccc2cn[nH]c12
percent of DMSO control GFP [1]: 94.4% (inactive)
GFP response vs DMSO [2]: 155% (active)
percent response of DMSO control [3]: 114% (inactive)
GFP response vs DMSO [4]: 91.3% (inactive)
GFP response, % of DMSO [5]: 94.2% (inactive)
GFP response vs DMSO [6]: 97.3% (inactive)
GFP response vs DMSO [6, 21]: 96.4%
GFP response vs DMSO [6, 22]: 95.2%
GFP response relative to DMSO [7]: 98.9% (inactive)
GFP response relative to DMSO [7, 23]: 97.5%
GFP response relative to DMSO [7, 24]: 99.5%
GFP response vs DMSO [8]: 106% (inactive)
GFP response, % of DMSO [9]: 103% (inactive)
GFP response, % of DMSO [9, 21]: 101%
GFP response, % of DMSO [9, 22]: 103%
double positive events [10]: 51.9%
vesicle binding response [10]: 56% (active)
inhibition [11]: -13.9% (inactive)
superoxide response (% of plate) [12]: 117% (inactive)
aptamer binding inhibition [13]: 0% (inactive)
response [14]: -10.1% (inactive)
inhibition [15]: 49.7% (inactive)
response [16]: -6.22% (inactive)
binding (% of control) [17]: 93.6% (inactive)
efflux inhibition (fraction of control) [18]: 0.3 (inactive)
inhibition [19]: 0% (inactive)
differentiation response [20]: 3.28% (inactive)

COc1ccc(C(=O)NCC2OCCc3ccccc32)cc1 (configuration not stated)
percent of DMSO control GFP [1]: 90% (inactive)
GFP response vs DMSO [2]: 150% (active)
percent response of DMSO control [3]: 120% (inactive)
GFP response vs DMSO [4]: 107% (inactive)
GFP response, % of DMSO [5]: 107% (inactive)
GFP response vs DMSO [6]: 96.4% (inactive)
GFP response vs DMSO [6, 21]: 97.1%
GFP response vs DMSO [6, 22]: 97.2%
GFP response relative to DMSO [7]: 103% (inactive)
GFP response relative to DMSO [7, 23]: 102%
GFP response relative to DMSO [7, 24]: 104%
GFP response vs DMSO [8]: 102% (inactive)
GFP response, % of DMSO [9]: 98.3% (inactive)
GFP response, % of DMSO [9, 21]: 99.1%
GFP response, % of DMSO [9, 22]: 97.3%
double positive events [10]: 64.3%
vesicle binding response [10]: 122% (inactive)
inhibition [11]: -2.27% (inactive)
superoxide response (% of plate) [12]: 92.6% (inactive)
aptamer binding inhibition [13]: 1% (inactive)
response [14]: -2.23% (inactive)
inhibition [15]: 7.24% (inactive)
response [16]: -0.15% (inactive)
binding (% of control) [17]: 103% (inactive)
efflux inhibition (fraction of control) [18]: -0.28 (inactive)
inhibition [19]: 4% (inactive)
differentiation response [20]: 2.46% (inactive)

From PubChem BioAssay
